Measured values: PubChem BioAssay (Tox21)
Unmarked numbers belong to inactive results. The source made the active and inactive calls. The call rests on the fitted dose curve; in most records, active means well fitted curve in the direction sought with a large enough effect in the repeat runs; inconclusive means weak or mixed curves; inactive means flat fitted curve, though single readings scatter.

Assay: qHTS assay to test for compound auto fluorescence at 590 nm (red) in HepG2 cell free culture (AID 720684)
Conditions: cell-free medium autofluorescence, red 540/590 nm; series mostly up to 91.3 µM; fluorescence, % of Rose Bengal: at the top concentration
Text: U.S. Tox21 Program National Center for Advancing Translational Sciences [NCATS] NIH Chemical Genomics Center [NCGC] U.S. Environmental Protection Agency [EPA] National Institutes of Environmental Health Sciences [NIEHS] National Toxicology Program [NTP] U.S. Food and Drug Administration [FDA] Tox21 Assay Overview: Compound auto fluorescence often interferes with screening of the compound library against various biological targets and signaling pathways. Some of these compounds may have fluorophoric properties. Such properties may interfere with the assay outputs resulting in false positives and/or negatives. To decrease such complications and ensure the compound activities are relevant in terms of biological response, the Tox21 10K compound library was screened for auto fluorescence. From the fluorophores used as reporter signals in our screening assays, the auto fluorescence equivalencies of compounds against three fluorophores have been evaluated: Triamterene, Fluorescein and Rose Bengal sodium for blue, green and red fluorescence, respectively. The fluorescence intensities were measured using Excitation/Emission wavelengths at 405/460nm, 485/535nm and 540/590nm for blue, green and red labels, respectively. This assay includes the red fluorescence data.
Tox21 Assay Protocol Summary: 5 uL of culture medium (MEM containing 10% FBS) per well was dispensed into black wall/clear bottom 1536-well plates using a Multidrop Combi Dispenser (ThermoFisher Scientific, Waltham, MA). After 23 nL compound or DMSO vehicle was transferred into assay plate by a pintool work station (Kalypsys, San Diego, CA), fluorescence intensities in the assay plates were measured by an Envision (PerkinElmer, Shelton, CT) plate reader using three labels for measuring blue, green and red fluorescence at […] 460, 535 and 590nm respectively.
On the % scale 0 is the no-effect control and ±100 the full control effect; potency means the concentration at half of the fitted maximal effect; tags describe the fitted curve by direction and shape or compound fluorescence and quenching.

| SMILES | fluorescence, % of Rose Bengal | Potency |
| --- | --- | --- |
| Nc1ccc2cc(S(=O)(=O)O)cc(O)c2c1N=Nc1ccccc1C(F)(F)F | -0.108% | – |
| CCCCCCCCn1sc(Cl)c(Cl)c1=O | 0.0219% | – |
| CC(C)CCCCCCCCCCCCCCC(=O)O | 0.113% | – |
| O=C(OC[C@H]1O[C@@H](OC(=O)c2cc(O)c(O)c(OC(=O)c3cc(O)c(O)c(O)c3)c2)[C@H](OC(=O)c2cc(O)c(O)c(OC(=O)c3cc(O)c(O)c(O)c3)c2)[C@@H](OC(=O)c2cc(O)c(O)c(OC(=O)c3cc(O)c(O)c(O)c3)c2)[C@@H]1OC(=O)c1cc(O)c(O)c(OC(=O)c2cc(O)c(O)c(O)c2)c1)c1cc(O)c(O)c(OC(=O)c2cc(O)c(O)c(O)c2)c1 | – | inactive |
| NC(=O)CC[C@@H]1NC(=O)[C@H](Cc2ccccc2)NC(=O)[C@H](Cc2ccc(O)cc2)NC(=O)CCSSC[C@@H](C(=O)N2CCC[C@H]2C(=O)N[C@@H](CCCN=C(N)N)C(=O)NCC(N)=O)NC(=O)[C@H](CC(N)=O)NC1=O | – | inactive |
| N/C(=N\N=C\c1ccc(Cl)cc1)N/N=C/c1ccc(Cl)cc1 | -0.0256% [at 46 µM] | – |
| Oc1cccc2cc3cccc(O)c3c(O)c12 | -0.0034% | – |
| CCN(CC)CCNC(=O)c1c(C)[nH]c(/C=C2\C(=O)Nc3ccc(F)cc32)c1C | -0.148% [at 46 µM] | – |
| CN1CCN(CCC(=O)N2c3ccccc3Sc3ccc(C(F)(F)F)cc32)CC1 | 0.0202% [at 46 µM] | – |
| Nc1ccccc1O | -0.636% | – |
| [Cl][Au]([Cl])[Cl] | -0.0351% | – |
| O=[N+]([O-])c1cc([N+](=O)[O-])c2ccc(S(=O)(=O)O)cc2c1O | 0.191% | – |
| NNc1nc(-c2ccccc2)cs1 | -0.567% [at 95.7 µM] | – |
| O=C(c1ccc(O)cc1O)c1ccc(O)cc1O | – | inactive |
| CCCCCCCCOC(=O)c1ccc(O)cc1 | – | inactive |
| NC(=O)N1C(=O)C(C(=O)c2cc(Cl)cs2)c2cc(F)c(Cl)cc21 (stereo not given) | 0.0241% | – |
| C=C(C)C(=O)OCC[N+](C)(C)C | -0.0098% | – |
| CCN1/C(=C/C=C/c2sc3ccccc3[n+]2CC)Sc2ccccc21 | – | 14.1 µM [fluorescent] (active) |
| Oc1cccc(-c2c3nc(c(-c4cccc(O)c4)c4ccc([nH]4)c(-c4cccc(O)c4)c4nc(c(-c5cccc(O)c5)c5ccc2[nH]5)CC4)C=C3)c1 | – | inactive |
| O=c1cccccc1O | -0.104% [at 95.7 µM] | – |

| SMILES | fluorescence, % of Rose Bengal | Potency |
| --- | --- | --- |
| CCCCC(CC)COC(=O)c1ccccc1C(=O)O (stereo not given) | -0.515% [at 95.7 µM] | – |
| CCC(C)Nc1ccc(NC(C)CC)cc1 (stereo not given) | 0.469% [at 95.7 µM] | – |
| CC(C)(C)C(=O)OCOC(=O)C1N2C(=O)CC2S(=O)(=O)C1(C)C (stereo not given) | 0.0182% [at 46 µM] | – |
| Cn1cc(C(=O)[C@@H]2CCc3nc[nH]c3C2)c2ccccc21 | -0.0532% [at 46 µM] | – |
| CCCCCCCC/C=C/CCCCCCCC1=NCCN1CCO | -0.235% | – |
| Cc1onc(-c2c(Cl)cccc2Cl)c1C(=O)N[C@@H]1C(=O)N2[C@@H]1SC(C)(C)[C@@H]2C(=O)O | 0.0042% [at 46 µM] | – |
| CCc1oc2ccccc2c1C(=O)c1cc(Br)c(O)c(Br)c1 | -0.322% [at 46 µM] | – |
| CCCCCCCCCCCCCCCCCC[N+](C)(C)Cc1ccccc1 | 0.0134% | – |
| CCCCCCCCNC(C)C(O)c1ccc(SC(C)C)cc1 (stereo not given) | -0.412% [at 46 µM] | – |
| Oc1ccc(C2(c3ccc(O)cc3)CC3CC2C2CCCC32)cc1 (stereo not given) | -0.0039% | – |
| C[C@H]1[C@H]2CC[C@H]3[C@@H]4CC=C5C[C@@H](N(C)C)CC[C@]5(C)[C@H]4CC[C@]23CN1C | -0.265% [at 46 µM] | – |
| Clc1ccccc1C(c1ccccc1)(c1ccccc1)n1ccnc1 | – | inactive |
| CC/C(=C(\c1ccc(O)cc1)c1ccc(OCCN(C)C)cc1)c1ccccc1 | 0.142% [at 95.7 µM] | – |
| C[C@@H](NCCCc1cccc(C(F)(F)F)c1)c1cccc2ccccc12 | -0.137% [at 46 µM] | – |
| CCCCCCOC(=O)c1ccc(O)cc1 | – | inactive |
| C[C@@H]1C[C@H]2[C@@H]3CCC4=CC(=O)C=C[C@]4(C)[C@@]3(Cl)[C@@H](O)C[C@]2(C)[C@@]1(OC(=O)c1ccco1)C(=O)CCl | -0.333% [at 18.6 µM] | – |
| CC(C)n1nc(-c2cc3cc(O)ccc3[nH]2)c2c(N)ncnc21 | 0.0262% [at 46 µM] | – |
| CCCCCCCCCCCC[N+](C)(C)CCCCCCCCCCCC | -0.116% | – |
| CCc1cc(Cc2cc(CC)c(N)c(CC)c2)cc(CC)c1N | 0.315% | – |
| Fc1ccc(C(c2ccc(F)cc2)N2CCN(C/C=C/c3ccccc3)CC2)cc1 | 0.521% [at 46 µM] | – |
